Screening data (PubChem BioAssay)
Most compounds without a hit are left out; they make up all but 3.5% or so of the library.
FBW7 act: activators of human E3 ligase FBW7; Q969H0; AlphaScreen FBW7–phospho-cyclin E peptide binding, activator screen; normalized activity (activation), % at 26.1 µM; hit rate 0.13% among 650,000; AID 1259310; in the data active means normalized activity above about 1.9%;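 further: purified mutant Fbw7 with reduced substrate affinity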
GPR151 activ: activates the human receptor GPR151; activation, % at 11.2 µM; Q8TDV0; PathHunter beta-arrestin GPR151 cells, luminescence; hit rate 1% among 650,000; in the data active means activation above about 4.9%;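 further: 0% = median of compound wells and 100% = cells with positive control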
MITF primary: blocks human microphthalmia-associated transcription factor; inhibition, % at 2.6 µM; AlphaScreen MITF homodimerization, bead proximity signal; O75030; hit rate 0.91% among 650,000; in the data active means inhibition above about 50%;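 further: 0% = vehicle wells with protein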
TEAD-YAP inh: TEAD-YAP interaction inhibition. HEK-TIYL cells, TEAD-Gal4/YAP UAS-luciferase luminescence. inhibition, % at 9.12 µM. hit rate 1.4% among 640,000; in the data active means inhibition above about 32%;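 further: 0% = median of test compound wells and 100% = reference inhibitor wells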
GPR151 conf act: confirmation of human GPR151 activators; shares compounds with GPR151 activ; GPR151 PathHunter beta-arrestin cells, luminescence, 90 min; % of EA-reagent control over plate median; 6,700 tested, under 10 active; activation, % at 11.2 µM; AID 1508609;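 active means mean percent activation across replicates above the confirmation screen cutoff of 4.91%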
GPR119 counter: counter-screen for GPR151 activators: effect on human GPR119; shares compounds with GPR151 activ; activation, % at 11.2 µM; hit rate 0.3% among 6,700; GPR119 PathHunter beta-arrestin cells, luminescence, 90 min; 0 = compound-well median, 100 = enzyme-acceptor control; AID 1508611;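 active means mean percent activation in the counterscreen above 29.09%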;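 further: counterscreen on off-target GPR119 to flag nonselective hits from the GPR151 activator screen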
Target sequence (Q8TDV5 whole entry, looked up): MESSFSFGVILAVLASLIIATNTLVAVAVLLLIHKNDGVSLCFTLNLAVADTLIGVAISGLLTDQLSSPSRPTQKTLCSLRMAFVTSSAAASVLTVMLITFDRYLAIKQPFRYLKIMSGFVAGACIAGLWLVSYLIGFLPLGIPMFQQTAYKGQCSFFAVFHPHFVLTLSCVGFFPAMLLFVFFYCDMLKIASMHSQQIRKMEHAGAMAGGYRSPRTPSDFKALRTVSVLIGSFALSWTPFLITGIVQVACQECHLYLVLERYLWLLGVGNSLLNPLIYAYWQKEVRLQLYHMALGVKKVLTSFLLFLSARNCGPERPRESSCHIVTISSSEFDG
The depositor's hits bear a star; / = not tested or not shown.

SMILES	FBW7 act	GPR151 activ	MITF primary	TEAD-YAP inh	GPR151 conf act	GPR119 counter
CC1=C(C(=O)NC2CCCC2)C2(CCCCCC2)OC1=O	0	0	18	-2	/	/
CC(C)n1cnc2c(NCc3ccccc3)nc(-c3ccc(C(=O)NC4CC4)cc3)nc21	0	0	-9	-17	/	/
Cc1cc(C(F)(F)F)c(C#N)c(SC2CC(=O)N(c3ccccc3)C2=O)n1 (stereo not given)	1	9.3*	12	0	1	0
CC(=O)Nc1ccc(OCCn2c(C)c(C=C3C(=O)NC(=O)NC3=O)c3ccccc32)cc1	0	6.4*	6	-8	-1	-5
Cc1c(C(=O)Nc2nc3ccccc3s2)sc2ncn(CC(=O)N3CC(C)CC(C)C3)c(=O)c12 (stereo not given)	0	-1	3	0	/	/
Cc1ncn(-c2ccc(Nc3ncc4cccc(-c5cccc(F)c5)c4n3)cc2)n1	0	-1	12	0	/	/
CCC(C)(C)n1nnnc1CN1CCC(c2nc3ccc(C)cc3[nH]2)CC1	0	-1	37	-6	/	/
COCCCNc1nc2nonc2nc1N1CCN(CCOc2ccccc2)CC1	0	7.2*	1	8	1	-1
COc1ccc(CCN2C(=S)N(c3ccc(Cl)cc3)C(=O)C2CC(=O)Nc2ccc(F)cc2)cc1OC (stereo not given)	0	-1	8	-3	/	/
CC1=C(NCc2ccccc2)CCC1=O	0	6.0*	12	7	-1	-4
CCC(C)C(=O)C(=O)NCC1Cc2cccc(-c3nc(C)cnc3C)c2O1 (stereo not given)	0	3	4	-2	/	/
CCn1ccnc1CN1CCN(Cc2ccc(C)cc2)C(CCO)C1 (stereo not given)	0	3	21	1	/	/
Cc1ccc(NC(=O)CSc2nc3[nH]ncc3c(=O)n2-c2ccc(Br)cc2)cc1Cl	0	7.5*	-7	22	0	9
C#CCN1C(=O)S/C(=C/c2ccc(C(=O)OC)cc2)C1=O	0	5.9*	-6	2	0	-5
O=C1CC(Cc2ccc(Cl)cc2)C(=O)N1c1ccc([N+](=O)[O-])cc1 (stereo not given)	0	0	5	0	/	/
CC1(C)CC(=O)c2cnc(NC(=O)c3cccc(Cl)c3)nc2C1	0	-1	7	-3	/	/
Cc1ccc(Cn2cnc3sc4c(c3c2=O)CCC(NCC(C)(C)CO)C4)cc1 (stereo not given)	0	1	5	5	/	/
CCCOc1ccc(-c2nnc(SCC(N)=O)n2-c2ccccc2)cc1	0	5.3*	-2	8	0	3
COc1ccc(-n2nc(C)c3c(C)cc(=O)oc32)cc1	0	0	-4	-5	/	/
Cc1nc2ccccn2c1C(=O)N1CCCCCC1	0	-1	14	3	/	/
CN1CCN(Cc2nc(-c3ccc(F)cc3)cs2)CC1CCO (stereo not given)	0	-3	9	-4	/	/
O=C(Nc1cccc(C(F)(F)F)c1)C1C2CC3OC(=O)C1C3C2 (stereo not given)	0	6.3*	1	-2	1	15
CCOc1ccc(C2c3c(-c4ccccc4O)n[nH]c3C(=O)N2CCCOC)cc1OC (stereo not given)	0	-1	4	2	/	/
COC(=O)Cn1c(O)c(N=NC(=O)C2C(=O)NCC2c2ccccc2)c2ccccc21 (stereo not given)	0	1	7	-6	/	/
O=C1CC(c2ccc(Cl)cc2)CC2=C1C(c1cc3c(cc1Br)OCO3)Nc1ccccc1N2 (stereo not given)	0	9.0*	3	3	-1	-3
SMILES	FBW7 act	GPR151 activ	MITF primary	TEAD-YAP inh	GPR151 conf act	GPR119 counter
Cc1ccc(C(=O)Nc2ccc(NC(=O)c3ccccc3N)cc2)cc1	1	5.3*	-1	-8	1	12
Cc1cc(C(=O)COC(=O)c2ccc(Br)cc2)c(C)n1CC1CCCO1 (stereo not given)	0	0	-7	-1	/	/
Cc1ccc(Nc2c(-c3ccc(N4CCOCC4)cc3)nc3c[n+](CC(N)=O)ccn23)cc1	0	5.1*	15	-11	0	1
Cc1ccc(S(=O)(=O)Nc2ccccc2C(=O)Nc2sc3c(c2C#N)CCCC3)cc1	0	0	6	26	/	/
CCOC(=O)c1ccc(NC(=O)/C(=C\c2ccc([N+](=O)[O-])cc2)NC(=O)c2ccco2)cc1	0	6.2*	2	2	0	5
O=S(=O)(c1ccc(F)c(F)c1)N1CCCc2ccccc21	1	1	18	10	/	/
COc1ccc(/C=C2/N=C(c3ccccc3)NC2=O)cc1	0	5.2*	-3	-15	-1	-9
Cc1ccccc1NC(=O)NC1(C(=O)N2CCN3CCCC3C2)CCCCC1 (stereo not given)	0	12*	0	-1	0	-1
Cc1cccc(C)c1NC(=O)CSc1nc2ccccc2o1	0	7.6*	3	13	-1	-6
Cc1ccc(C2=NN(S(C)(=O)=O)C(c3ccccc3F)C2)cc1 (stereo not given)	0	0	-3	-40	/	/
COc1cc(OC)cc(C(=O)N2CCN(C3CCCCC3)CC2)c1	0	5.0*	27	0	0	16
CCOC(=O)C1=C(c2ccccc2)N=c2s/c(=C\c3cccnc3)c(=O)n2C1c1c(OC)ccc2ccccc12 (stereo not given)	0	1	11	-8	/	/
O=C(NC1CCCC1)N1CCN(c2nc3ccc(F)cc3s2)CC1	0	6.4*	6	-2	0	6
Cn1cc(CN[C@H]2C[C@H]3C(=O)N[C@@H](Cc4ccccc4)C(=O)N3C2)c(-c2ccccc2)n1	0	9.8*	-19	-16	0	4
Ic1ccc2ncnc(NC3CCCCC3)c2c1	0	0	3	27	/	/
COc1ccc(/C=C\C(=O)Nc2c3c(nn2-c2cccc(Cl)c2)CSC3)cc1OC	0	0	-9	-13	/	/
Cc1nc(SCc2cccc(Oc3ccccc3)c2)n[nH]1	0	7.9*	2	26	0	-1
O=C(c1ccc2ccccc2n1)N1CCOCC1	0	5.4*	7	7	0	-5
COc1ccccc1N1C(=O)/C(=C2/C(=O)N(C(C)=O)c3ccccc32)SC1=S	0	6.5*	23	-5	-2	-9
COc1cccc2cc(C(=O)C3=C(O)C(=O)N(Cc4ccco4)C3c3cccnc3)oc12 (stereo not given)	0	5.4*	-2	11	0	9
